Inconclusive results are not listed. Active and inactive are the calls of the source.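 Rule for the calls, unless noted: active = binding below the plate cutoff, the plate median minus 3 SD, with a reading above zero; inconclusive = below the plate cutoff but reading exactly zero; inactive = the rest.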
Legend:
[1] = yeast TOR pathway RPL19A-GFP modulators, primary screen, cell-based, S. cerevisiae, multiplex flow cytometry (AID 1862; in the data active = percent of DMSO control GFP below about 86%;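 note: lower values mimic rapamycin by blocking the RPL19A rise seen in DMSO cells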); conditions: S. cerevisiae RPL19A-GFP strain, flow cytometry fluorescence, 3 h; at 10 µM; stronger effect = lower value
[2] = modulators of MEP2-GFP levels in yeast, primary screen, S. cerevisiae, multiplex flow cytometry (AID 1867;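 active = GFP response, as percent of the DMSO control, above the screen-wide mean plus 3 SD, about 139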;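 note: median GFP channel fluorescence of barcode-gated MEP2-GFP cells measured by flow cytometry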); conditions: S. cerevisiae MEP2-GFP strain, 3 h, at 10 µM, stronger effect = higher value, 100% means same as DMSO wells
[3] = modulators of CIT2-GFP expression in yeast, primary screen, S. cerevisiae, GFP fusion, multiplex flow cytometry (AID 1870;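 active = percent response above a set limit, the screen-wide mean plus 3 SD, cut at about 130% in these data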;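 note: barcoded CIT2-GFP strain pooled with four other GFP strains with rapamycin as positive control; median GFP fluorescence per well over plate mean of DMSO wells so 100% = DMSO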); conditions: 3 h, at 10 µM, stronger effect = higher value
[4] = modulators of LAP4-GFP expression in yeast, primary screen, S. cerevisiae, multiplex flow cytometry (AID 1873;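 active = GFP signal, as percent of the solvent control, above the screen mean plus 3 SD, about 149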); conditions: 3 h, at 10 µM, stronger effect = higher value
[5] = modulators of AGP1-GFP expression in yeast TOR pathway, primary screen, cell-based, multiplex flow cytometry, S. cerevisiae (AID 1887;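 active = GFP signal above the screen-wide mean plus 3 SD, that is over about 124.5% of the solvent control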;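 note: AGP1-GFP fusion strain of S. cerevisiae within a five-strain barcoded multiplex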); conditions: 3 h, at 10 µM, stronger effect = higher value
[6] = inhibitors of CD8+ T cell-vesicle binding, pilot screen, LFA-1/ICAM-1 modulator project, MLPCN validation set, flow cytometry (AID 2523;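 active = response below a set limit, under 55% cells CD8-positive and vesicle-bound, and CD8 cells' 90th-percentile brightness under 279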;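 for vesicle binding response: mean PE anti-B7-1 fluorescence of CD8+ cells relative to row control; 100% = QL9-loaded vesicles with DMSO vehicle in the same plate row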); conditions: 2C mouse CD8+ T cells, at 7 µM, stronger effect = lower value; double positive events: measured here: CD8+/vesicle+ event percentage
[7] = target: Integrin beta-1 (Homo sapiens) + Integrin alpha-4 (Homo sapiens) (UniProt P13612+P05556); assay: inhibition of HUTS-21 binding to VLA-4, pilot screen, VLA-4 allosteric modulator project, U937 cells, HUTS-21 mAb, flow cytometry, validation set (AID 2674;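 active = inhibition above 50%, about 3 SD of the validation set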;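 note: antibody binding induced by the VLA-4 ligand LDV present at three times its Kd; 0% = LDV ligand with antibody and no compound and 100% = antibody without LDV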); conditions: HUTS-21 LIBS mAb binding, at 6.7 µM, stronger effect = higher value, binding induced by LDV ligand
[8] = superoxide lowering in aged yeast cells, pilot screen, validation compound set (AID 2706;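 active = superoxide response below 65% of plate, a cut near 3 SD across the whole screen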;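 note: yeast exposed to compound for one week at 30 degrees C before staining; 100% = mean of all compound wells on the same plate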); conditions: S. cerevisiae aging, superoxide DHE fluorescence; at 10 µM; stronger effect = lower value
[9] = target: Beta-adrenergic receptor kinase 1 (Homo sapiens) (UniProt P25098); assay: GRK2 binders displacing RNA aptamer, biochemical, validation, human GRK2, bead flow cytometry (AID 488806;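 active = aptamer binding inhibition above 30%, about 3 SD of noise from non-fluorescent compounds; inactive = inhibition at or below 30%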); conditions: bead-bound GRK2, FAM-aptamer displacement, at 10 µM, stronger effect = higher value
[10] = target: Beta-2 adrenergic receptor (Homo sapiens) (UniProt P07550); assay: beta2AR agonists driving receptor internalization, pilot screen, cell-based, FAP fluorogen, flow cytometry, validation set (AID 504459;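 active = percent response above 42, roughly 3 SD of non-fluorescent test compounds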;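 note: agonist-driven loss of surface beta2AR via internalization measured by FAP dye flow cytometry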); conditions: Am2.2-beta2AR cells, FAP surface receptor flow cytometry; at 10 µM; stronger effect = higher value
[11] = target: AP-2 complex subunit beta (Homo sapiens) (UniProt P63010); assay: inhibitors of arrestin peptide binding to AP2, pilot screen, biochemical, validation set, GST-AP2 beads, flow cytometry (AID 504541;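 active = inhibition above 54%, about 3 SD of non-fluorescent compounds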;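 note: AP2 carries R879A mutation and is captured from E. coli lysate; bead-bound FITC arrestin peptide fluorescence measuring arrestin peptide binding to AP2; 0% = DMSO wells and 100% = excess unlabeled arrestin peptide control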); conditions: FITC arrestin peptide, at 10 µM, stronger effect = higher value, AP2 beta2 appendage fragment, R879A mutant
[12] = yeast V-ATPase proton transport modulators, S. cerevisiae, pHLuorin, HTS validation (AID 504600; in the data active = response above about 15%;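 note: plate controls were DMSO for no effect and reference compound for full effect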); conditions: S. cerevisiae pHLuorin cytosolic pH, at 10 µM, stronger effect = higher value
[13] = test system: anti-desmoglein-3 scFv antibody binding to human DSG3; assay: inhibitors of anti-DSG3 scFv binding to DSG3, pilot screen, biochemical, validation compound set, bead-based, flow cytometry (AID 588368); conditions: Protein G beads, DSG3-Fc, scFv-GFP binding, at 10 µM, stronger effect = lower value;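 note: signal is the median channel fluorescence of bead-bound GFP antibody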
[14] = inhibitors of fungal efflux pumps CDR1, CDR2, MDR1, pilot screen, validation compound set, multiplex, phenotypic (AID 588506;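 active = efflux inhibition above 0.42, the validation set average plus 4 SD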;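 note: Nile Red retained in cells so higher fluorescence means more efflux inhibition; 0 = negative control wells and 1 = enniatin B 25 µM full block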); conditions: S. cerevisiae pump-expressing triplex, Nile Red efflux flow cytometry; at 10 µM; stronger effect = higher value; the pumps come from Candida albicans
[15] = target: ATP-binding cassette sub-family B member 6 (Homo sapiens) (UniProt Q9NP58); assay: ABCB6 transporter inhibitors, pilot screen, K562-ABCB6 cells, flow cytometry, validation set (AID 588550;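 active = inhibition above the screen-wide mean plus 3 SD, about 51%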;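 note: 0% = DMSO wells and 100% = benzethonium chloride 70 µM positive control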); conditions: K562-ABCB6 porphyrin accumulation, 1 h, at 10 µM, stronger effect = higher value
[16] = promoters of myeloid differentiation in arrested cells, primary screen, cell-based, GFP/MAC1 double positive, flow cytometry, validation set (AID 588685;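 active = differentiation response of at least 50%, scaled between solvent and reference control, from cells with both markers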;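 note: compound exposure lasts four days before antibody staining and flow analysis; 0% = DMSO wells and 100% = 5 µM fulvestrant positive control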); conditions: ER-HoxA9 marrow cells, stronger effect = higher value, normalized: vehicle 0, fulvestrant 100

Sequence of AP-2 complex subunit beta (Homo sapiens) (P63010 whole entry, looked up, the tested form may be a part, one chain of several): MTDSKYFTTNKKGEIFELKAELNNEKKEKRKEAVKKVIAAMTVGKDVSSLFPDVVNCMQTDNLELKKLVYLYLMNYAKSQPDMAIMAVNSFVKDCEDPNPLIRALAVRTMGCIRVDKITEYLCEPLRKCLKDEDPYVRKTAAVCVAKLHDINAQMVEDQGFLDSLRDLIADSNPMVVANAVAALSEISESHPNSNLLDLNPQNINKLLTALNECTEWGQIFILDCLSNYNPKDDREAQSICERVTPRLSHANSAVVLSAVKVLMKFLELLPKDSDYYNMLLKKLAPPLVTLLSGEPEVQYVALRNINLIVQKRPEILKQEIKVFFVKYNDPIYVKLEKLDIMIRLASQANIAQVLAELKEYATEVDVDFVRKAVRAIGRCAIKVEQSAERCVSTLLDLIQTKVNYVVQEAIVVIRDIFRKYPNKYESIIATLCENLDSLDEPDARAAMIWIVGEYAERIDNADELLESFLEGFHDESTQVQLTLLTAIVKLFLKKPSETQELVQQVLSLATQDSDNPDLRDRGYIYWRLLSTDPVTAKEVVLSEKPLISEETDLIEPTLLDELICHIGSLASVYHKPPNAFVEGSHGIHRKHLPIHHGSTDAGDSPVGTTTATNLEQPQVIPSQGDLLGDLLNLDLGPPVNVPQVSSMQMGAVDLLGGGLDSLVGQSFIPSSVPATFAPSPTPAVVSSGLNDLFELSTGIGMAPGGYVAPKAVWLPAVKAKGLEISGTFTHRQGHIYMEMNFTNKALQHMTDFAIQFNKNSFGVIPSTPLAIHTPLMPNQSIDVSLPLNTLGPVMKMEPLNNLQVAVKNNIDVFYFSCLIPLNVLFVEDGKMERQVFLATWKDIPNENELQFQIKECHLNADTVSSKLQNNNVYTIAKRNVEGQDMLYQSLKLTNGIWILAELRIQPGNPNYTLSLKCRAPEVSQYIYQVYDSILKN
Sequence of Beta-2 adrenergic receptor (Homo sapiens) (P07550 whole entry, looked up): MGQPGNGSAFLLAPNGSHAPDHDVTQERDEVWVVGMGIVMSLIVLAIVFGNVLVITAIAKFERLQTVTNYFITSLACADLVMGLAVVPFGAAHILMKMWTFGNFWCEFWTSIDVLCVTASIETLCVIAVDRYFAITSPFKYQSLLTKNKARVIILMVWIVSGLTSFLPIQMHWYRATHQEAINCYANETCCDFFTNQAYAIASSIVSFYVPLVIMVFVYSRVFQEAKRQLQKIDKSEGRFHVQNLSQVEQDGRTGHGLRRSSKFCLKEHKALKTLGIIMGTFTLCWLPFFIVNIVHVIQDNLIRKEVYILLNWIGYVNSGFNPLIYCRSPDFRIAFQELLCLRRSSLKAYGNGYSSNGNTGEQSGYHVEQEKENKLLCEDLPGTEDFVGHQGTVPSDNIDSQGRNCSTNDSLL
Sequence of ATP-binding cassette sub-family B member 6 (Homo sapiens) (Q9NP58 whole entry, looked up): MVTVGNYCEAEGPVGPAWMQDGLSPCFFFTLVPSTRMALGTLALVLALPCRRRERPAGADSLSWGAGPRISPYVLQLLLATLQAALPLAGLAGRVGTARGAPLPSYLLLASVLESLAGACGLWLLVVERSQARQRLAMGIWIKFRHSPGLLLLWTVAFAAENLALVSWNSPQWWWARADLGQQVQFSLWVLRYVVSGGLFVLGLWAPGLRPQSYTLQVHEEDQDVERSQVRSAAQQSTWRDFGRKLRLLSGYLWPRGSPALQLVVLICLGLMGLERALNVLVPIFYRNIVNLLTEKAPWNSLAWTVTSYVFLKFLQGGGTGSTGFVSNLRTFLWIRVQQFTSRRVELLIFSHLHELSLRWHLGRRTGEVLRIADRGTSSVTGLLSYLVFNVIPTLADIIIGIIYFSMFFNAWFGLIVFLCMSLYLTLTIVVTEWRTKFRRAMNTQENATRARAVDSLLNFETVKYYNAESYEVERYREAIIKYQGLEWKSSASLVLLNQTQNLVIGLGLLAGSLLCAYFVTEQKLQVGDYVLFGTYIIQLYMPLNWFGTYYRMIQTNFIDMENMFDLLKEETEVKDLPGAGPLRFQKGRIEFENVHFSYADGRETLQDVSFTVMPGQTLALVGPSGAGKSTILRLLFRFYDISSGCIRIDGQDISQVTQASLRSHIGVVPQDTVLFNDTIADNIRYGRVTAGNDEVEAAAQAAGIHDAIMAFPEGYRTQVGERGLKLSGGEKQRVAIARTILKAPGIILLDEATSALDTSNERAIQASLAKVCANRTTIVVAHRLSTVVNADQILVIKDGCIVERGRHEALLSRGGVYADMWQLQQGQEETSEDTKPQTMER
Sequence of Integrin beta-1 (Homo sapiens) + Integrin alpha-4 (Homo sapiens) (P05556 whole entry, looked up): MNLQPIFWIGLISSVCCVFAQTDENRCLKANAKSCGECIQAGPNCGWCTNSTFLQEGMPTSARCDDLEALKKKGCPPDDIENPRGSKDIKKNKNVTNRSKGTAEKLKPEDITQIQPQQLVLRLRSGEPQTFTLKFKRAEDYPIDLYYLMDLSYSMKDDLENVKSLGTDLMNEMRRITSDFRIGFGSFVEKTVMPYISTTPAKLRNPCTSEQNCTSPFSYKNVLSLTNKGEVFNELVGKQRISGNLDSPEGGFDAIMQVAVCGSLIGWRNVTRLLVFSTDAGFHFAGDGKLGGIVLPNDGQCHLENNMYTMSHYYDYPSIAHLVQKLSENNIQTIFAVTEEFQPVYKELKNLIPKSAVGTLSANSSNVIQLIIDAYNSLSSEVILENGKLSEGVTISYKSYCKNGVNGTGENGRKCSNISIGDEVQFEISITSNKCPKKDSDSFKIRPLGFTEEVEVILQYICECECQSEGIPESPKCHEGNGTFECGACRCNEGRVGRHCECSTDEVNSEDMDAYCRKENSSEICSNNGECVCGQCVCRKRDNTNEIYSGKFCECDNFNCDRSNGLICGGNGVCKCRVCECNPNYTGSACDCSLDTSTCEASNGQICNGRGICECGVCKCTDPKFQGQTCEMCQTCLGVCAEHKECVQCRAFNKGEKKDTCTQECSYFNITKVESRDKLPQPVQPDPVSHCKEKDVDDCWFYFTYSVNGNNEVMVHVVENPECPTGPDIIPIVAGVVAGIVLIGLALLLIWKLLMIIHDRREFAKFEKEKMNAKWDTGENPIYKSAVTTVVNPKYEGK
Sequence of Integrin beta-1 (Homo sapiens) + Integrin alpha-4 (Homo sapiens) (P13612 whole entry, looked up): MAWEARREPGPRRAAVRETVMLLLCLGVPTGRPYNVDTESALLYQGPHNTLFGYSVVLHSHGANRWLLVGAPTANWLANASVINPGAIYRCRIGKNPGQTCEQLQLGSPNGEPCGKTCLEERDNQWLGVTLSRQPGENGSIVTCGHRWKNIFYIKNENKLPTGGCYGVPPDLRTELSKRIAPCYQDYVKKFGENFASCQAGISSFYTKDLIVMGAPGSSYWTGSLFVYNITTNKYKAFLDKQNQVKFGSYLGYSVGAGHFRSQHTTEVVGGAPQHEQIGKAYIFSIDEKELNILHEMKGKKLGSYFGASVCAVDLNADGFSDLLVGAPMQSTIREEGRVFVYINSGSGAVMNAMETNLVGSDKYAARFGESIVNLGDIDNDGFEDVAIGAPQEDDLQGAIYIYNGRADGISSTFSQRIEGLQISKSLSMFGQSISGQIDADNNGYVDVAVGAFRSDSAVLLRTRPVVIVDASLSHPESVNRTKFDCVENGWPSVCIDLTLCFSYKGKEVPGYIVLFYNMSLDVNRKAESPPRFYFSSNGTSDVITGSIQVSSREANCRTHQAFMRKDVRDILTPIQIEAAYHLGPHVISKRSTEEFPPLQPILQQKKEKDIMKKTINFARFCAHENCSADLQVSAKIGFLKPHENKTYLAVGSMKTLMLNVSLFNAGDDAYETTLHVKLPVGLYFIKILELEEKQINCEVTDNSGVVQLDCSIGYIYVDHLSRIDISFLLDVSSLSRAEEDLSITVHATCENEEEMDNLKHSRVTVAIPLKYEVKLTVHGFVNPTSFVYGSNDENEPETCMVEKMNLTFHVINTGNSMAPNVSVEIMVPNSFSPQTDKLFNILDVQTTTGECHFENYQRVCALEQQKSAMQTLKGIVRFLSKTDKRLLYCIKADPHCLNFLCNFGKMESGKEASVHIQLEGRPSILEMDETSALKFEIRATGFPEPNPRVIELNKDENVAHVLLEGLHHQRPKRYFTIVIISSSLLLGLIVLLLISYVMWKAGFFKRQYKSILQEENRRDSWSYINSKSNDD
Sequence of Beta-adrenergic receptor kinase 1 (Homo sapiens) (P25098 whole entry, looked up): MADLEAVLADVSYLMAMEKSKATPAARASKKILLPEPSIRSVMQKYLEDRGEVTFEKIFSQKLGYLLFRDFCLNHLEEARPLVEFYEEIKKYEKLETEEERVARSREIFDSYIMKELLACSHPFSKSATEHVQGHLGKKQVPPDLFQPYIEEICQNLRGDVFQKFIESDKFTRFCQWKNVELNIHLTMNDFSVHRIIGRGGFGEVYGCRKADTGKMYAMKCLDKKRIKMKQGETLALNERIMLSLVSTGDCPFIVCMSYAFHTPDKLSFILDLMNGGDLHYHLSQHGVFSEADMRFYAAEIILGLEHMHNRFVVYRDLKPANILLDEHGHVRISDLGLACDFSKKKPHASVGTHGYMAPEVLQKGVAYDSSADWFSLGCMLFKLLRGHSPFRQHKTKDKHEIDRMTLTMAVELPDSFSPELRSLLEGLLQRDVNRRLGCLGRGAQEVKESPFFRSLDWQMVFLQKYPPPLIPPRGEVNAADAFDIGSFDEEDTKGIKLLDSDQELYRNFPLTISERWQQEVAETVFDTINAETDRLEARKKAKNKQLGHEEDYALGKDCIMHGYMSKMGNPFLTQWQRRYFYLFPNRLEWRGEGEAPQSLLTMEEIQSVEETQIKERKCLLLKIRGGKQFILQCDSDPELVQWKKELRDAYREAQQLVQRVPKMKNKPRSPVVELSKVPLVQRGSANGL

Structure (SMILES) | percent of DMSO control GFP [1] | GFP response vs DMSO [2] | percent response of DMSO control [3] | GFP response vs DMSO [4] | GFP response, % of DMSO [5] | double positive events [6] [%] | vesicle binding response [6] | inhibition [7] | superoxide response (% of plate) [8] | aptamer binding inhibition [9] | response [10] | inhibition [11] | response [12] | binding (% of control) [13] | efflux inhibition (fraction of control) [14] | inhibition [15] | differentiation response [16]
CC1CC(OC(=O)C(O)c2ccccc2)CC(C)(C)N1C (stereo not drawn) | 94.4% (inactive) | 112% (inactive) | 94.8% (inactive) | 111% (inactive) | 97.5% (inactive) | 57.9 | 217% (inactive) | -8.62% (inactive) | 99.3% (inactive) | 0% (inactive) | 0.13% (inactive) | -13.2% (inactive) | 7.51% (inactive) | 103% (inactive) | -0.03 (inactive) | 5% (inactive) | -18.4% (inactive)
CCOC(=O)C(=Cc1ccccc1OC)C(=O)OCC | 95% (inactive) | 108% (inactive) | 91% (inactive) | 132% (inactive) | 92.9% (inactive) | 55.3 | 189% (inactive) | -18.2% (inactive) | 102% (inactive) | -2% (inactive) | -11.8% (inactive) | 0.13% (inactive) | 0.91% (inactive) | 98.9% (inactive) | -0.03 (inactive) | 4% (inactive) | -12% (inactive)
COc1ccc(C(=O)Nc2cccc3cccnc23)cc1OC | 102% (inactive) | 105% (inactive) | 105% (inactive) | 119% (inactive) | 96.3% (inactive) | 49.8 | 156% (inactive) | -18.5% (inactive) | 103% (inactive) | -4% (inactive) | 10.2% (inactive) | -6.27% (inactive) | -0.52% (inactive) | 103% (inactive) | -0.33 (inactive) | 0% (inactive) | -17.7% (inactive)
CC(=O)N1CCN(c2ccc(OC[C@H]3CO[C@](Cn4ccnc4)(c4ccc(Cl)cc4Cl)O3)cc2)CC1 | 105% (inactive) | 108% (inactive) | 111% (inactive) | 109% (inactive) | 111% (inactive) | 63.3 | 188% (inactive) | 4.27% (inactive) | 100% (inactive) | -2% (inactive) | 0.01% (inactive) | 6.3% (inactive) | -2.33% (inactive) | 98.1% (inactive) | 0.59 (active) | -9% (inactive) | -10.4% (inactive)
CSCCC(NC(C)=O)C(=O)Oc1ccc2c3c(c(=O)oc2c1)CCCC3 (stereo not drawn) | 102% (inactive) | 101% (inactive) | 105% (inactive) | 99.9% (inactive) | 100% (inactive) | 61.1 | 56% (inactive) | 3.7% (inactive) | 102% (inactive) | 4% (inactive) | -6.44% (inactive) | 17.4% (inactive) | -2.62% (inactive) | 93.2% (inactive) | -0.01 (inactive) | 11% (inactive) | 0.24% (inactive)
CCOC(=O)c1c(C)oc2c1C(=O)c1ccccc1C2=O | 111% (inactive) | 102% (inactive) | 107% (inactive) | 104% (inactive) | 99.9% (inactive) | 59.4 | 316% (inactive) | -16.1% (inactive) | 126% (inactive) | 5% (inactive) | 3.7% (inactive) | 0.55% (inactive) | 0.26% (inactive) | 96.7% (inactive) | -0.22 (inactive) | -26% (inactive) | -0.36% (inactive)
CC1=CC(=O)c2ccccc2C1=O | 101% (inactive) | 104% (inactive) | 94.5% (inactive) | 94.8% (inactive) | 91.1% (inactive) | 60.8 | 105% (inactive) | -5.11% (inactive) | 108% (inactive) | 1% (inactive) | 22.2% (inactive) | -9.12% (inactive) | 1.78% (inactive) | 102% (inactive) | -0.21 (inactive) | 1% (inactive) | 14.4% (inactive)
CCC(CO)NCCNC(CC)CO (stereo not drawn) | 95.5% (inactive) | 139% (inactive) | 101% (inactive) | 87.5% (inactive) | 97.7% (inactive) | 66.7 | 133% (inactive) | 4.52% (inactive) | 91.3% (inactive) | -1% (inactive) | 3.66% (inactive) | 33.3% (inactive) | -3.71% (inactive) | 103% (inactive) | -0.28 (inactive) | 114% (active) | -1.64% (inactive)
Cc1ccc2c(c1)C1OCCC1C1N2C(=O)C2C(C(=O)O)C3C=CC21O3 (stereo not drawn) | 104% (inactive) | 107% (inactive) | 110% (inactive) | 106% (inactive) | 107% (inactive) | 62.2 | 207% (inactive) | 11% (inactive) | 106% (inactive) | 11% (inactive) | 0.35% (inactive) | 41.7% (inactive) | 3.53% (inactive) | 101% (inactive) | -0.32 (inactive) | 11% (inactive) | -13.3% (inactive)
O=C(O)CCSCCC(=O)O | 99.2% (inactive) | 107% (inactive) | 94.2% (inactive) | 97.3% (inactive) | 102% (inactive) | 63.2 | 5720% (inactive) | 8.88% (inactive) | 107% (inactive) | 1% (inactive) | 2.6% (inactive) | 10% (inactive) | 1.2% (inactive) | 94% (inactive) | 0.05 (inactive) | 7% (inactive) | -9.53% (inactive)
CCN(CC)c1ccc(C2=NNC(=O)CC2C)cc1[N+](=O)[O-] (stereo not drawn) | 97.4% (inactive) | 102% (inactive) | 95.8% (inactive) | 119% (inactive) | 105% (inactive) | 60.7 | 189% (inactive) | -15.4% (inactive) | 110% (inactive) | 3% (inactive) | 0.9% (inactive) | -4.02% (inactive) | -0.46% (inactive) | 98.9% (inactive) | -0.21 (inactive) | -22% (inactive) | -4% (inactive)
CCc1cccc2c3c([nH]c12)C(CC)(CC(=O)O)OCC3 (stereo not drawn) | 103% (inactive) | 106% (inactive) | 100% (inactive) | 93.3% (inactive) | 100% (inactive) | 61.9 | 36.2% (inactive) | -4.6% (inactive) | 107% (inactive) | 1% (inactive) | -0.16% (inactive) | -11.4% (inactive) | 1.09% (inactive) | 86.9% (inactive) | -0.26 (inactive) | -5% (inactive) | 3.18% (inactive)
CCOc1ccc(OCCSc2nc3ccccc3[nH]2)cc1 | 98.2% (inactive) | 98.5% (inactive) | 101% (inactive) | 108% (inactive) | 83.3% (inactive) | 60.3 | 186% (inactive) | 16% (inactive) | 107% (inactive) | 4% (inactive) | -17.3% (inactive) | -5.21% (inactive) | 1.04% (inactive) | 98.7% (inactive) | 0.05 (inactive) | 3% (inactive) | -7.2% (inactive)
COc1cc2cc(C(=O)O)[nH]c2c(OC)c1OC | 102% (inactive) | 106% (inactive) | 96.6% (inactive) | 106% (inactive) | 99.5% (inactive) | 61 | 187% (inactive) | -1.49% (inactive) | 112% (inactive) | 0% (inactive) | -2.07% (inactive) | -16.9% (inactive) | -0.34% (inactive) | 98.7% (inactive) | -0.32 (inactive) | -4% (inactive) | 8.06% (inactive)
CC(=O)OCC(=O)[C@@]1(O)CC[C@H]2[C@@H]3CCC4=CC(=O)C=C[C@]4(C)[C@H]3[C@@H](O)C[C@@]21C | 90.2% (inactive) | 132% (inactive) | 99.2% (inactive) | 101% (inactive) | 103% (inactive) | 66.4 | 161% (inactive) | 9.37% (inactive) | 97% (inactive) | 1% (inactive) | 4% (inactive) | 8.75% (inactive) | -0.94% (inactive) | 98.1% (inactive) | -0.09 (inactive) | 9% (inactive) | 5.73% (inactive)
CC1(C#CC[N+]2(C)CCCCC2)CCC2C(O1)c1ccccc1OC2(C)C (stereo not drawn) | 103% (inactive) | 102% (inactive) | 107% (inactive) | 91.5% (inactive) | 106% (inactive) | 60.2 | 95.6% (inactive) | -6.45% (inactive) | 101% (inactive) | -11% (inactive) | 5.86% (inactive) | -11.4% (inactive) | 2.59% (inactive) | 101% (inactive) | 0.07 (inactive) | -6% (inactive) | -10.4% (inactive)
O=C(/C=C/c1ccc(F)cc1)N1CC[C@@]2(O)CCCC[C@H]2C1 | 96.7% (inactive) | 112% (inactive) | 89.1% (inactive) | 125% (inactive) | 96.5% (inactive) | 61.1 | 198% (inactive) | -4.52% (inactive) | 98.4% (inactive) | 3% (inactive) | 15.3% (inactive) | -5.97% (inactive) | 10.1% (inactive) | 98% (inactive) | -0.13 (inactive) | 7% (inactive) | -13.6% (inactive)
CCn1c(N2CCN(CC(=O)c3c(C)n(C)c4ccc(OC)cc34)CC2)nc2c1c(=O)[nH]c(=O)n2C | 101% (inactive) | 104% (inactive) | 97.8% (inactive) | 91.4% (inactive) | 99.9% (inactive) | 60 | 206% (inactive) | -18.1% (inactive) | 100% (inactive) | 1% (inactive) | -1.41% (inactive) | 12.1% (inactive) | -2.91% (inactive) | 101% (inactive) | -0.26 (inactive) | 23% (inactive) | -2.69% (inactive)
COc1ccc(/C=C/C(=O)NC(=S)NN2CCCCC2c2cccnc2)cc1 (stereo not drawn) | 106% (inactive) | 99.7% (inactive) | 102% (inactive) | 107% (inactive) | 109% (inactive) | 66.3 | 199% (inactive) | -2.43% (inactive) | 95.5% (inactive) | -3% (inactive) | -5.93% (inactive) | 12.7% (inactive) | 0.36% (inactive) | 104% (inactive) | 0.33 (inactive) | 2% (inactive) | -4.57% (inactive)
